According to PubChem BioAssay AID1259416 (Broad Institute, 2018):
Among all 69,000 compounds or so, about 2,600 (3.8%) were called active. Only a selection was taken, and actives are over-represented in it overall. Values without a mark were called inactive. Rule as the data show it: active = activity change below about -70% (passing the limit was not always enough); inconclusive = no clear call, values can overlap the other calls.

Test: T. gondii growth inhibition with IFN-gamma, primary screen, cell-based (AID 1259416);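 also: host cells are HeLa cells infected with Toxoplasma gondii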
Conditions: Toxoplasma gondii growth in IFN-gamma-treated host cells; stronger effect = lower value; concentration not given here

Compound | activity change, negative = inhibition
Cc1sccc1C(=O)N1CCC2(CC1)CC(NS(C)(=O)=O)C2 | 6.5%
Cc1nc(N2CCCC2)nc2c1CCN(C(=O)Nc1ccccc1F)CC2 | -2.86%
CCCCc1c(O)cc(-c2ccccc2)n(Cc2ccccc2)c1=O | -76.1% (active)
COc1cccc(-c2cccc3[nH]ccc23)n1 | 35.3%
Cc1cccc(Cc2c(C)[nH]n(-c3nc4ccccc4[nH]3)c2=O)c1 | -124% (active)
CC(C)n1cnc(-c2cc(C(=O)N3CCC(N(C)C)CC3)c3ccccn23)c1 | -48.2%
COc1cccc(NC(=O)Nc2ccc3c(c2)C(=O)N(C)C[C@@H](OC)[C@H](C)CN(CC2CC2)[C@H](C)CO3)c1 | 63.1%
CC(=O)N1CC2(CCN(C(=O)C3CCNCC3)CC2)CC1C(=O)O (stereo not given) | -40.5%
CCc1nnc(CN(CC)C(=O)c2cccc(-c3ccc(C)o3)c2)o1 | 0.889%
Cc1cnc(CN(C)C(=O)C(C)(C)NC(=O)c2cccs2)[nH]1 | -13.9%
Cn1nc(C(=O)O)c2ccccc2c1=O | 58.7%
CCC(=O)Nc1ccc(-c2nc(Cn3cccn3)c(C)o2)cc1 | 61.8%
O=C1N[C@H](c2ccccc2)COCc2cn(nn2)CC[C@H]1Cc1cccc(Cl)c1 | -2.88%
CNc1nc(N2CCN(Cc3nccn3C(C)C)CC2)nc2c1CCC2 | 8.7%
CCOC(=O)c1nc(N2CCC(c3ccccc3)C2)c2ccccc2n1 (stereo not given) | 11.8%
OCCn1c(-c2ccc(-c3ccn[nH]3)cc2)nc2ccccc21 | 92.2%
COc1cccc(-c2nc(C)c(-c3ccc(SCc4ccccc4)nn3)s2)c1 | -15.2%
CN1C2CCN(Cc3nccs3)CC2C[C@H]1Cn1cncn1 (stereo not given in full) | 4.21%
Cc1ccc(C)c(-c2coc(-c3ccc(NC(=O)Cc4cccs4)cc3)n2)c1 | 7.55%
CC(=O)N1CCCCN2[C@H](CO)[C@H](c3ccc(-c4ccccc4)cc3)[C@@H]2C1 | 12.2%
CNC[C@H]1OCCCC[C@@H](C)Oc2ccc(NS(=O)(=O)c3ccc(F)cc3)cc2C(=O)N([C@H](C)CO)C[C@H]1C | 193%
COc1ccc(Br)cc1-c1nc(Cn2nnc(C(=O)Nc3cc(F)ccc3C)c2C)c(C)o1 | 423%
COc1ccc(NS(=O)(=O)c2cc3c4c(c2)CCC(=O)N4CCC3)cc1OC | 2.51%
C[C@H]1CN([C@@H](C)CO)S(=O)(=O)c2ccc(C#CC3(O)CCCC3)cc2O[C@@H]1CN(C)C(=O)Nc1cccc(F)c1 | -69.9%
Cc1ccsc1C(=O)N1CCC2(C1)CN(c1cccc(F)c1)C(=O)CN2C (stereo not given) | -102% (active)
COc1ccc(-c2nc(C)c(CCNS(=O)(=O)c3ccccc3)s2)cc1OC | 132%
C[C@H](CO)N1C[C@H](C)[C@@H](CN(C)S(=O)(=O)c2ccc([N+](=O)[O-])cc2)OCc2ccccc2-c2c(n(C)c3ccccc23)C1=O | -73.3% (active)
O=C(CCc1ccco1)N1CCc2onc(-c3ccc(C(F)(F)F)cc3)c2C1 | 9.55%

Compound | activity change, negative = inhibition
O=C(Cc1ccccn1)N1[C@@H]2CNc3ccccc3[C@@H]2[C@@H]1CO | 1.07%
CC(C)NC(=O)N(C)C[C@H]1Oc2c(NS(=O)(=O)c3cccs3)cccc2C(=O)N([C@H](C)CO)C[C@H]1C | -14.3%
CN(Cc1nc(-c2ccncc2)no1)C(=O)c1cc2ccccc2s1 | -2.68%
CS(=O)(=O)N1CCO[C@H]2[C@@H](OCc3cccnc3)CC[C@H]21 | 37.3%
Cc1cnn(Cc2nc(-c3ccc(NC(=O)c4ccsc4)cc3)oc2C)c1 | -40.9%
O=C(CCn1nnc2ccccc21)N1CCCC(c2ccn[nH]2)C1 (stereo not given) | 2.46%
Cc1cccc(C2c3[nH]c4ccccc4c3CCN2C(=O)c2ccccc2C)c1 (stereo not given) | -84.7% (active)
CC1CCN(C(=O)c2cc(=O)n(CC(=O)Nc3ccc(C(C)C)cc3)c3ccccc23)CC1 | -28.9%
O[C@@H]1CNCC[C@H]1CNCc1cccc(Oc2cccc(C(F)(F)F)c2)c1 | -100% (active)
Cc1nc2c(c(=O)[nH]1)CCN(C(=O)c1c(-c3ccccc3Cl)noc1C)C2 | 11.4%
Cn1nc(CC(=O)Nc2cccc(Cl)c2)c2ccccc2c1=O | -79% (active)
O=C(COC(=O)c1ccc(Cl)nc1)NCc1ccc2c(c1)OCO2 | 8.52%
C[C@@H]1CCCCO[C@@H](CN(C)S(=O)(=O)c2ccccc2)[C@H](C)CN([C@H](C)CO)C(=O)c2cc(NC(=O)Nc3ccc4c(c3)OCO4)ccc2O1 | -79.4% (active)
C=CC(=O)Nc1ccc2c(c1)CCC(=O)N2CC | -3.01%
COc1cc2c(cc1CNC(=O)c1cc3n(n1)CCCN(C)C3)CCC2 | 5.16%
Cn1ccnc1-c1c(-c2ccccc2)ncn1CC(O)Cc1ccccc1 (stereo not given) | -0.253%
CCOc1ccccc1NC(=O)C(=O)NCCc1csc(-c2cccc(F)c2)n1 | -13.3%
Cc1cccc(Nc2nc(C(=O)Nc3cccc(Cl)c3C)nc3ccccc23)c1 | -75.4% (active)
O=C(CCc1nc(-c2ccccn2)no1)N1CCC(CCc2ccccc2F)CC1 | 18.8%
COCCc1noc(CN2CCCC2c2ccccn2)n1 (stereo not given) | 8.04%
Cc1nn(C)cc1-c1c(-c2ccccc2)ncn1CCNC(=O)c1ccncc1 | -3.05%
C[C@@H]1CN([C@H](C)CO)C(=O)c2cccc(NC(=O)NC3CCCCC3)c2O[C@H]1CN(C)Cc1ccc(C(F)(F)F)cc1 | -74.3% (active)
O=C(NC1CC1)C1CN(Cc2cnc(NCc3ccccc3)nc2)CCN1 (stereo not given) | -0.724%
COc1cc(OC)c(Nc2nc(-c3nnc(-c4ccccc4)o3)nc3ccccc23)cc1Cl | 268%
Cc1ccc2[nH]c3c(c2c1)CCNC31C(=O)N(C)c2ccc(Br)cc21 (stereo not given) | 1.48%
CC[C@]1(O)C[C@@H]2CN(CCc3c([nH]c4ccccc34)[C@@](C(=O)OC)(c3cc4c(cc3OC)N(C)[C@H]3[C@@](O)(C(=O)OC)[C@H](OC(C)=O)[C@]5(CC)C=CCN6CC[C@]43[C@@H]65)C2)C1 | -97.6% (active)
O=C(NCc1cccc(Br)c1)c1nc(Nc2ccc(F)cc2)c2ccccc2n1 | -65.9%
